Rows were chosen to be rich in hits. Some 1.3% of all compounds tested hit in one or more screens of this group.
TcdB inh: blocks C. difficile toxin B glycohydrolase activity; P18177; TcdB glycohydrolase enzymatic assay, plate reader; inhibition, % at 9.99 µM; 0.24% of 350,000 active; AID 652162; in the data active = inhibition above about 10%
SSB-PriA inh: blocks PriA binding to SSB C-terminal tail | AlphaScreen SSBct-PriA binding, biotinylated peptide | 0.6% of 430,000 active | inhibition, % at 33 µM; in the data active = inhibition mostly above about 37%, no sharp cut-off; inactive = mostly below about 20%;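 also: plate controls were negative control peptide for no effect and reference peptide for full effect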
BH1578 lux ind: induces V. cholerae light production without autoinducers; V. cholerae BH1578 lux reporter, luminescence, 6 h; activation, % at 18.7 µM; 0.16% of 350,000 active; AID 588436; in the data active = activation mostly above about 9.7%, no sharp cut-off
VHR inh abs: inhibitors of human VHR1 phosphatase (DUSP3) | recombinant VHR phosphatase, pNPP absorbance | inhibition, % at 13.3 µM | 0.52% of 290,000 active | AID 1654; in the data active = inhibition above about 50%
SARS 3CLpro inh: SARS-CoV 3CLpro protease inhibition; recombinant SARS-CoV 3CLpro, quenched FRET peptide cleavage; inhibition, % at 6 µM; 0.14% of 290,000 active; P0C6X7; AID 1706; in the data active = inhibition above about 12%
CCHF vOTU inh: blocks the CCHF virus ovarian tumor domain protease | CCHFV vOTU protease, Pep-AMC fluorescence | inhibition, % at 11.5 µM | 0.55% of 370,000 active | AID 651958; in the data active = inhibition above about 30%; also: 0% = vehicle wells with enzyme and 100% = no enzyme wells
Active calls of the source: *; i = inactive; · = no result shown.

SMILES	TcdB inh	SSB-PriA inh	BH1578 lux ind	VHR inh abs	SARS 3CLpro inh	CCHF vOTU inh
COc1ccc(C(=O)N2CCN(c3ccc(-c4ccco4)nn3)CC2)cc1OC	·	-1	·	·	·	·
CCn1c(COc2ccc(C)cc2)nnc1SCC(=O)Nc1cc(OC)ccc1OC	·	0	29*	46	3	14
Cc1ccc(NC(=O)c2ccccc2C(F)(F)F)cc1N1CCCC1=O	·	-1	·	·	·	·
COc1ccccc1N1CCN(C2CCCN(Cc3ccccc3OCCO)C2)CC1 (stereo not drawn)	0	-7	-2	59*	-4	-2
CNc1nc(NN)nc(Nc2ccccc2)n1	0	105*	1	2	-2	-8
O=c1oc2ccccc2n1Cc1cccc(F)c1	2	-3	-1	53*	1	-11
OCCC1CN(CCCc2ccccc2)CCN1Cc1ccc(F)cc1 (stereo not drawn)	-2	0	i	56*	4	2
COc1ccc(Nc2ccnc(Nc3ccc(OC)cc3)n2)cc1	·	45*	0	-4	3	0
Cc1noc(/C=C/c2ccco2)c1S(=O)(=O)N1CCC(C(=O)NC(C)c2ccccc2)CC1 (stereo not drawn)	0	-8	0	50*	0	12
CC1Cc2ccccc2N1CC(=O)NC(=O)NC(C)(C)C (stereo not drawn)	0	32	3	20	2	19
NC(=S)NN=Cc1ccc(C23CC4CC(CC(C4)C2)C3)cc1	·	3	·	·	·	·
CC(C)CC(=O)Nc1ccccc1N1CCN(c2ccccc2)CC1	2	-1	0	27	-3	-3
C(=N\n1c2ccccc2c2ccccc21)/c1ccccc1	1	·	0	8	-2	8
CCOc1ccc2[nH]cc(C(=O)NCCCN3CCOCC3)c(=O)c2c1	1	-4	i	39	4	-7
CCOC(=O)c1nnn(-c2nonc2N)c1-c1ccc(F)cc1	12*	-8	-1	9	4	-2
COc1cc2nc(N(CCCN(C)C)C(=O)c3ccc(S(=O)(=O)N4CCc5ccccc54)cc3)sc2cc1OC	0	27	i	·	·	1
Cc1cc(C)cc(N=c2c([N+](=O)[O-])nn(-c3ccc(Cl)cc3)n2O)c1	1	51*	0	41	2	-1
COc1ccc(C(=O)NC(CC(=O)O)c2cc([N+](=O)[O-])ccc2Cl)c(SC)c1 (stereo not drawn)	34*	-12	i	-9	-2	3
COc1ccc([C@@H](O)CNC(=O)c2ccc(OC(F)(F)F)cc2)cc1OC	·	-6	·	·	·	·
C=CCn1c(CCN2C(=O)c3cccc4cccc(c34)C2=O)n[nH]c1=S	·	-8	·	·	·	·
CCOC(=O)C(NCc1ccccn1)(NC(=O)c1cccnc1)C(F)(F)F (stereo not drawn)	·	51*	-1	13	-1	8
COc1ccc(OC)c(/C=N/NC(=O)CSc2cc(C)nc3c(OC)cccc23)c1	1	·	0	53*	3	-50
CC(=NNC(=O)c1nnn(-c2nonc2N)c1CN(C)c1ccccc1)c1ccccn1	·	90*	·	·	·	·
COc1ccc(C(=O)NN=Cc2cccc3cccnc23)cc1	·	80*	·	·	·	·
Cc1cc(C)c(Cn2cnc(-c3ccc([N+](=O)[O-])cc3)c2)c(C)c1	1	50*	i	34	3	11
SMILES	TcdB inh	SSB-PriA inh	BH1578 lux ind	VHR inh abs	SARS 3CLpro inh	CCHF vOTU inh
COc1ccc(-c2ccc(CCC(=O)O)n2-c2ccccc2OC)cc1	-1	3	-1	19	-3	-13
CCOC(=O)N1CCC(N(CCN(C)C)C(=S)Nc2cc(Cl)cc(Cl)c2)CC1	-3	-3	-1	4	1	-6
Nc1c(N2CCCC2)cc(Cl)c2nonc12	·	-6	0	56*	-5	·
COc1ccc(-n2c(O)c(C=NNS(=O)(=O)c3cccc([N+](=O)[O-])c3)c3ccccc3c2=O)cc1OC	·	2	·	·	·	·
CC(C)(C)c1csc(NC(=O)C2CCN(S(C)(=O)=O)CC2)n1	·	13	·	·	·	·
CCN1CCCC1CNC(=O)c1cc([N+](=O)[O-])c(N(C)C)cc1OC (stereo not drawn)	1	-6	-2	57*	-4	3
O=C(c1ccccc1NS(=O)(=O)c1ccccc1)N1CCCCCC1	1	4	-1	18	-2	16
O=C(O)C1CCCN1S(=O)(=O)c1ccc(F)c(Cl)c1 (stereo not drawn)	·	-6	·	·	·	·
COc1ccc(C)cc1NC(=O)CSc1nc2c(-c3ccccc3)csc2c(=O)n1C	·	-8	·	·	·	·
O=C(c1ccc(Br)c([N+](=O)[O-])c1)N1CCN(Cc2ccccc2)CC1	-1	18	i	20	-7	20
CC(Sc1nc(N)cc(=O)[nH]1)C(=O)NCC(=O)Nc1ccc(F)c(F)c1F (stereo not drawn)	11*	-5	-1	·	·	2
COc1ccc(OC)c(/C=C/C(=O)N2C(=O)c3cccc(N)c3C2=O)c1	0	-12	0	5	-4	-24
Cc1nc(N2CCN(C(=O)c3ccc(S(N)(=O)=O)cc3)CC2)cc(-n2cccc2)n1	·	-8	·	·	·	·
Cc1cc(C)c(OCC(=O)Nc2cc(C(=O)O)cc(C(=O)O)c2)cc1C	1	1	0	-16	5	6
CN(C)CCNC(=O)c1sc2nc(-c3ccccc3)cc(C(F)(F)F)c2c1N	3	-6	0	16	-2	10
COCCCNC(=O)c1ccc2c3c(onc13)-c1ccccc1C2=O	·	29	-1	5	8	·
O=C(CN1C(=O)NC2(CCCc3ccccc32)C1=O)N1CCN(C(=O)c2ccco2)CC1 (stereo not drawn)	·	6	-1	54*	-11	0
CN(C)c1ccc(C=C2C=CC=C2)cc1	4	41*	1	·	·	-8
CCC(=O)N/N=C/c1ccc(-c2ccc([N+](=O)[O-])cc2)o1	1	·	0	3	5	8
C=CC(=O)Nc1cccc(Oc2ccnc(Nc3ccc(N4CCN(C)CC4)cc3)n2)c1	-22	61*	i	·	·	-4
N#Cc1c(N)n[nH]c1CCCN	0	-2	i	51*	-2	-24
O=[N+]([O-])c1cc(F)c(N2CCCC2)cc1N1CCc2ccccc2C1	·	33	·	·	·	·
CCCC(=O)Nc1c(C(=O)OCC)[nH]c2ccccc12	3	39*	0	-10	-3	-3
CN1OC[C@@H]2CN(C(=S)NCCc3ccccc3)[C@H](c3ccccc3Br)C[C@@H]21	3	·	·	·	·	-1
COc1ccc(C=NNC(=O)c2nn(-c3ccc(Cl)cc3)c(=O)c3c(N)scc23)cc1	·	4	·	·	·	·
SMILES	TcdB inh	SSB-PriA inh	BH1578 lux ind	VHR inh abs	SARS 3CLpro inh	CCHF vOTU inh
COc1cc(=O)n(-c2ccccc2)cc1C(=O)Nc1nc(-c2ccco2)cs1	·	-1	·	·	·	·
C=CCn1c(SCC(=O)Nc2ccc(OC)cc2)nc2cc3ccccc3cc2c1=O	·	-18	·	·	·	·
Cc1ccc(NC(=O)CSc2nccn3nc(-c4ccccc4)cc23)cc1C	·	-9	·	·	·	·
O=C(NCC1CCN(C2CCCC2)CC1)c1ccccc1C(F)(F)F	·	4	·	·	·	·
c1ccc(COc2cccc(CNCc3cccnc3)c2)cc1	1	-7	-1	41	1	-12
O=C(NN1C(=O)CSC1=S)c1c(F)cccc1F	·	2	·	·	·	·
CCC(=O)Oc1ccc(C2NC(=O)c3ccccc3O2)cc1OC (stereo not drawn)	1	-4	0	60*	0	-4
COc1ccccc1Oc1cn[nH]c1-c1ccc(O)cc1O	19*	1	i	1	0	-9
COc1cc(NC(=O)CN(c2cc(C)cc(C)c2)S(=O)(=O)c2c(C)[nH]c(=O)[nH]c2=O)cc(OC)c1	2	-10	0	11	-2	14
Cc1ccc2nc(-c3ccc(NC(=O)Cc4csc(NC(=O)c5ncccn5)n4)cc3)sc2c1	·	6	·	·	·	·
NC(=NOS(=O)(=O)c1ccc(Cl)cc1)c1cccnc1	·	6	·	·	·	·
O=S(=O)(NCC[C@H](O)c1cccs1)c1ccccc1Br	·	3	·	·	·	·
Cc1ccc2cc(CCNC(=O)C(C)(C)Oc3ccc(Cl)cc3)c(=O)[nH]c2c1C	·	-1	·	·	·	·

Screening results (PubChem BioAssay)
